{
  "source": "paper PMC11062922",
  "about": "(Nature Chemical Biology, 2023)",
  "design_in_all_cases": "species or system human, MV4-11 + K-562 + COLO205 + SK-N-BE2 + OVCAR-8",
  "key": {"ACVR1B": {"tested_on": "ACVR1B", "conditions": "read-out: apparent Kd, n = 1"}, "CSNK1D": {"tested_on": "CSNK1D", "conditions": "read-out: apparent Kd, compound concentrations: 100 nM and 1000 nM (sheet 'Samples'), n = 1"}, "CSNK1E": {"tested_on": "CSNK1E", "conditions": "read-out: apparent Kd; compound concentrations: 100 nM and 1000 nM (sheet 'Samples'), CATDS: 0.19201098088976601; n = 1"}, "MAPK14": {"tested_on": "MAPK14", "conditions": "read-out: apparent Kd, compound concentrations: 100 nM and 1000 nM (sheet 'Samples'), n = 1"}, "ADRBK1": {"tested_on": "ADRBK1", "conditions": "read-out: apparent Kd; compound concentrations:100 nM and 1000 nM (sheet 'Samples'); n = 1"}, "AKT1": {"tested_on": "AKT1", "conditions": "read-out: apparent Kd; compound concentrations:100 nM and 1000 nM (sheet 'Samples'); n = 1"}, "AKT2": {"tested_on": "AKT2", "conditions": "read-out: apparent Kd; compound concentrations:100 nM and 1000 nM (sheet 'Samples'); n = 1"}, "CDC42BPG": {"tested_on": "CDC42BPG", "conditions": "read-out: apparent Kd, n = 1"}, "CDK6": {"tested_on": "CDK6", "conditions": "read-out: apparent Kd; compound concentrations:100 nM and 1000 nM (sheet 'Samples'); n = 1"}, "CSNK1A1": {"tested_on": "CSNK1A1", "conditions": "read-out: apparent Kd; compound concentrations:100 nM and 1000 nM (sheet 'Samples'); n = 1"}, "MAP2K1": {"tested_on": "MAP2K1", "conditions": "read-out: apparent Kd; compound concentrations:100 nM and 1000 nM (sheet 'Samples'); n = 1"}, "MAP2K2": {"tested_on": "MAP2K2", "conditions": "read-out: apparent Kd; compound concentrations:100 nM and 1000 nM (sheet 'Samples'); n = 1"}, "NQO1": {"tested_on": "NQO1", "conditions": "read-out: apparent Kd; compound concentrations:100 nM and 1000 nM (sheet 'Samples'); n = 1"}, "PYGL": {"tested_on": "PYGL", "conditions": "read-out: apparent Kd; compound concentrations:100 nM and 1000 nM (sheet 'Samples'); n = 1"}, "RIOK2": {"tested_on": "RIOK2", "conditions": "read-out: apparent Kd; compound concentrations:100 nM and 1000 nM (sheet 'Samples'); n = 1"}, "TGFBR1": {"tested_on": "TGFBR1", "conditions": "read-out: apparent Kd; compound concentrations:100 nM and 1000 nM (sheet 'Samples'); n = 1"}, "TP53RK": {"tested_on": "TP53RK", "conditions": "read-out: apparent Kd; compound concentrations:100 nM and 1000 nM (sheet 'Samples'); n = 1"}, "CDC42": {"tested_on": "CDC42", "conditions": "read-out: apparent Kd; compound concentrations:100 nM and 1000 nM (sheet 'Samples'); n = 1"}, "ADCK1": {"tested_on": "ADCK1", "conditions": "read-out: apparent Kd; compound concentrations:100 nM and 1000 nM (sheet 'Samples'); n = 1"}, "PIK3CA": {"tested_on": "PIK3CA", "conditions": "read-out: apparent Kd; compound concentrations:100 nM and 1000 nM (sheet 'Samples'); n = 1"}, "PIK3CD": {"tested_on": "PIK3CD", "conditions": "read-out: apparent Kd; compound concentrations:100 nM and 1000 nM (sheet 'Samples'); n = 1"}, "PKN1": {"tested_on": "PKN1", "conditions": "read-out: apparent Kd; compound concentrations:100 nM and 1000 nM (sheet 'Samples'); n = 1"}, "PKN2": {"tested_on": "PKN2", "conditions": "read-out: apparent Kd; compound concentrations:100 nM and 1000 nM (sheet 'Samples'); n = 1"}, "RAB5C": {"tested_on": "RAB5C", "conditions": "read-out: apparent Kd; compound concentrations:100 nM and 1000 nM (sheet 'Samples'); n = 1"}, "TTN": {"tested_on": "TTN", "conditions": "read-out: apparent Kd; compound concentrations:100 nM and 1000 nM (sheet 'Samples'); n = 1"}, "ACOX3": {"tested_on": "ACOX3", "conditions": "read-out: apparent Kd; compound concentrations: 100 nM and 1000 nM (sheet 'Samples'), CATDS: 0.63885197419414497; n = 1"}, "FECH": {"tested_on": "FECH", "conditions": "read-out: apparent Kd; compound concentrations: 100 nM and 1000 nM (sheet 'Samples'), CATDS: 0.41072954272515799; n = 1"}, "CIT": {"tested_on": "CIT", "conditions": "read-out: apparent Kd; compound concentrations: 100 nM and 1000 nM (sheet 'Samples'), CATDS: 0.11106465565946499; n = 1"}, "GRK6": {"tested_on": "GRK6", "conditions": "read-out: apparent Kd; compound concentrations: 100 nM and 1000 nM (sheet 'Samples'), CATDS: 0.11057023586935499; n = 1"}, "MAPKAPK2": {"tested_on": "MAPKAPK2", "conditions": "read-out: apparent Kd; compound concentrations: 100 nM and 1000 nM (sheet 'Samples'), CATDS: 0.164691534232419; n = 1"}, "PKN3": {"tested_on": "PKN3", "conditions": "read-out: apparent Kd; compound concentrations: 100 nM and 1000 nM (sheet 'Samples'), CATDS: 0.17855560727929401; n = 1"}, "BRAF": {"tested_on": "BRAF", "conditions": "read-out: apparent Kd; compound concentrations: 100 nM and 1000 nM (sheet 'Samples'), CATDS: 0.43506507859715299; n = 1"}, "[1]": {"conditions": "compound concentrations:100 nM and 1000 nM (sheet 'Samples')"}},
  "note": "Read-outs that look alike come from different tables or passages of the source.",
  "data": [
    {"smiles": "CN(C)CCCNc1nccc(-c2c(-c3ccc(F)cc3)nn3cc(C(F)(F)F)ccc23)n1.CS(=O)(=O)O", "note": "[GW618013A]", "values": [
      {"measurement": "potency estimated from few doses", "setting": "ACVR1B; compound concentrations: 100 nM and 1000 nM (sheet 'Samples'), CATDS: 0.30191803443786602", "result": 0.849, "unit": "µM"},
      {"measurement": "potency estimated from few doses", "setting": "CSNK1D; CATDS: 0.30648491159914698", "result": 0.827, "unit": "µM"},
      {"measurement": "potency estimated from few doses", "setting": "CSNK1E", "result": 2.34, "unit": "µM"},
      {"measurement": "potency estimated from few doses", "setting": "MAPK14; CATDS: 0.23713518302070899", "result": 1.37, "unit": "µM"}
    ]},
    {"smiles": "COc1ccccc1-c1cc(/C=C2\\C(=O)Nc3ncc(Br)cc32)cc(Br)c1O", "note": "[GW442130X]", "values": [
      {"measurement": "potency estimated from few doses", "setting": "ACVR1B; [1]", "result": 0.646, "unit": "µM"},
      {"measurement": "potency estimated from few doses", "setting": "ADRBK1", "result": 1.96, "unit": "µM"},
      {"measurement": "potency estimated from few doses", "setting": "AKT1", "result": 1.54, "unit": "µM"},
      {"measurement": "potency estimated from few doses", "setting": "AKT2", "result": 1.12, "unit": "µM"},
      {"measurement": "potency estimated from few doses", "setting": "CDC42BPG; [1]", "result": 0.453, "unit": "µM"},
      {"measurement": "potency estimated from few doses", "setting": "CDK6", "result": 1.94, "unit": "µM"},
      {"measurement": "potency estimated from few doses", "setting": "CSNK1A1", "result": 1.78, "unit": "µM"},
      {"measurement": "potency estimated from few doses", "setting": "MAP2K1", "result": 1.65, "unit": "µM"},
      {"measurement": "potency estimated from few doses", "setting": "MAP2K2", "result": 1.58, "unit": "µM"},
      {"measurement": "potency estimated from few doses", "setting": "NQO1", "result": 1.26, "unit": "µM"},
      {"measurement": "potency estimated from few doses", "setting": "PYGL", "result": 1.84, "unit": "µM"},
      {"measurement": "potency estimated from few doses", "setting": "RIOK2", "result": 1.45, "unit": "µM"},
      {"measurement": "potency estimated from few doses", "setting": "TGFBR1", "result": 0.592, "unit": "µM"},
      {"measurement": "potency estimated from few doses", "setting": "TP53RK", "result": 1.74, "unit": "µM"}
    ]},
    {"smiles": "Cl.NC(=O)c1ccc(-c2nc(-c3ccccn3)c(-c3ccc4c(c3)OCO4)[nH]2)cc1", "note": "[SB-431542-A]", "values": [
      {"measurement": "potency estimated from few doses", "setting": "ACVR1B; [1]", "result": 1.14, "unit": "µM"},
      {"measurement": "potency estimated from few doses", "setting": "CDC42", "result": 0.731, "unit": "µM"},
      {"measurement": "potency estimated from few doses", "setting": "TGFBR1", "result": 0.946, "unit": "µM"}
    ]},
    {"smiles": "Cl.Cl.c1ccc(-c2cc3ccncc3cc2OC2CCNCC2)cc1.c1ccc(-c2cc3ccncc3cc2OC2CCNCC2)cc1", "note": "[GSK1122999D]", "values": [
      {"measurement": "potency estimated from few doses", "setting": "ACVR1B; [1]", "result": 1.16, "unit": "µM"},
      {"measurement": "potency estimated from few doses", "setting": "ADCK1", "result": 1.28, "unit": "µM"},
      {"measurement": "potency estimated from few doses", "setting": "PIK3CA", "result": 0.287, "unit": "µM"},
      {"measurement": "potency estimated from few doses", "setting": "PIK3CD", "result": 0.179, "unit": "µM"},
      {"measurement": "potency estimated from few doses", "setting": "PKN1", "result": 2.03, "unit": "µM"},
      {"measurement": "potency estimated from few doses", "setting": "PKN2", "result": 2.04, "unit": "µM"},
      {"measurement": "potency estimated from few doses", "setting": "RAB5C", "result": 1.19, "unit": "µM"},
      {"measurement": "potency estimated from few doses", "setting": "TTN", "result": 0.886, "unit": "µM"}
    ]},
    {"smiles": "Cc1ccc(NC(=O)c2cccc(C#N)c2)cc1-c1ccc(C(=O)Nc2ccncc2)cc1", "note": "[GSK1398463A]", "values": [
      {"measurement": "potency estimated from few doses", "setting": "ACOX3", "result": 0.513, "unit": "µM"},
      {"measurement": "potency estimated from few doses", "setting": "FECH", "result": 1.3, "unit": "µM"}
    ]},
    {"smiles": "CSc1cccc2c(-c3ccncn3)c(-c3ccc(F)cc3)nn12", "note": "[GW514786X]", "values": [
      {"measurement": "potency estimated from few doses", "setting": "ACVR1B; compound concentrations: 100 nM and 1000 nM (sheet 'Samples'), CATDS: 0.17509937322487801", "result": 0.801, "unit": "µM"},
      {"measurement": "potency estimated from few doses", "setting": "CIT", "result": 2.19, "unit": "µM"},
      {"measurement": "potency estimated from few doses", "setting": "CSNK1D; CATDS: 0.131295791130774", "result": 1.42, "unit": "µM"},
      {"measurement": "potency estimated from few doses", "setting": "GRK6", "result": 2.22, "unit": "µM"},
      {"measurement": "potency estimated from few doses", "setting": "MAPK14; CATDS: 0.16800162105717001", "result": 0.863, "unit": "µM"},
      {"measurement": "potency estimated from few doses", "setting": "MAPKAPK2", "result": 0.895, "unit": "µM"},
      {"measurement": "potency estimated from few doses", "setting": "PKN3", "result": 0.774, "unit": "µM"}
    ]},
    {"smiles": "CN(C)CCOc1ccc(-c2cc(-c3ccc4c(c3)CCC4=NO)c(-c3ccncc3)o2)cc1.Cl", "note": "[SB-682330-A]", "values": [
      {"measurement": "potency estimated from few doses", "setting": "ACVR1B; compound concentrations: 100 nM and 1000 nM (sheet 'Samples'), CATDS: 0.32185082744978499", "result": 1.13, "unit": "µM"},
      {"measurement": "potency estimated from few doses", "setting": "BRAF", "result": 0.644, "unit": "µM"},
      {"measurement": "potency estimated from few doses", "setting": "CDC42BPG; compound concentrations: 100 nM and 1000 nM (sheet 'Samples'), CATDS: 0.27820560825635698", "result": 1.6, "unit": "µM"}
    ]}
  ]
}
